Growth data for 40 compounds are collected here from PubChem BioAssay (NCI).

SMILES strings stand for the structures. This is part of a sample that, as a whole, favours compounds with a hit. Of some 83,000 tested, about 20% had one in any assay.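 Negative percent growth values reflect cell death: -40 means 40% of the cells present at the start died, and -100 means all died.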 Unmarked numbers belong to inactive results. Active and inactive are the calls of the source.

For this test, the system named is ACHN renal. Nature of the test: NCI-60 one-dose screen, 48 h (100 = growth as untreated, 0 = no growth, -100 = all killed). Conditions: 10 µM unless noted. As for the experimental part: Growth inhibition of the ACHN human tumor cell line is measured as a screen for anti-cancer activity. Cells are grown in 96 well plates and exposed to the test compound for 48 hours. Compounds are tested at a single concentration, which is 10^-5 M for most compounds. The reported endpoint is percent growth (GI% or GIPRCNT), where numbers from 0 - 100% represent growth inhibition, and numbers from -100% - 0 represent cell death. For example, a value of 40 represents 60% growth inhibition. A value of 0 means no net growth occurred over the course of the experiment. A value of -40 indicates 40% of cells at the beginning of the experiment died by the end of the experiment. A value of -100 means all cells are dead at the end of the experiment.
NCI-60 Human Tumor Cell Lines Screen was performed using the standard one-dose NCI protocol, which is described in more detail at https://dtp.cancer.gov/discovery_development/nci-60/default.htm.
Compounds with GIPRCNT values below 10 were considered active. Activity score was based on GIPRCNT using the following formula: […]
Score is 0 for GIPRCNT values of 100 or above, 50 for GIPRCNT values of 0, and 100 for GIPRCNT values of -100.
Take `COc1ccc(Cl)cc1Nc1nc(C(F)(F)F)ccc1C(=O)N/N=C/c1ccc([N+](=O)[O-])cc1`: the growth is -9.86% (active).
Under `C=CC(CC(c1ccccc1)(c1ccccc1)c1ccccc1)N(CC)CC` (stereo not given) stands 85.8%; under `COC(=O)c1c2c(c(C)[n+]([O-])c1C)C(=O)C(NCc1ccccc1)=CC2=O`, 35.4%.
Then `C#Cc1cccc(NC(=O)C2CCCCN2C(=O)CCl)c1` (stereo not given), with -97.3% [8.25 µM] (active).
Regarding `Clc1ccc2nn3c4ccccc4c(OCCN4CCOCC4)nc3c2c1`, the growth is 70.7%.
Then `O=CCCCOCc1ccccc1`, with 101%.
On to `O=C(O)c1cn(C2CC2)c2cc(N3CCN(C(=O)N/N=C/c4cccc5ccccc45)CC3)c(F)cc2c1=O`, for which the growth was 101%.
For `CCOC(=O)CC1CSC(N/N=C/c2ccc(F)c(Br)c2)=N1` (stereo not given), the growth is 106%.
Turning to `CCOc1ccc(NC(=O)Nc2ccc(OCC)cc2)cc1`, the growth is 116%.
Then `CC(C)(C)CC(C)(C)Nc1c(-c2c(O)c3ccccc3oc2=O)nc2sc3ccccc3n12`, with 33.7%; and `COc1ccc(C(=O)/C=C/c2ccccc2)cc1S(N)(=O)=O`, with 74.9%; and `COc1cc2c(c(OC)c1OC)CCC(c1cccc(C(=O)Nc3ccc(Br)cc3)c1)O2` (stereo not given), with 67.9%.
Then `CCCn1c(=S)sc2c(NNC(C)=O)nc(C)nc21`, with 88.1%; and `CCCN(CCSSCCNc1nc(N(C)O)nc(N(C)O)n1)c1nc(N(C)O)nc(N(C)O)n1`, with 45.3%; and `CC(=O)c1sc(-c2ccc(F)cc2)cc1O`, with 106%.
Then `O=C(OCc1ccc2c(Cl)cc(Cl)c(O)c2n1)N1CCN(C(=O)c2cc3ccccc3[nH]2)CC1`, with 11.6%; and `COc1ccc(-c2cc(C(=O)N3N=C(c4ccc(N)cc4)CC3c3ccc(Cl)cc3)c3ccccc3n2)cc1` (stereo not given), with 43.6%.
On to `CSc1nc(-c2ccco2)c(C#N)c(=O)n1C`, for which the growth was 100%.
Then `CNC(=O)NCC1OC(n2cnc3c(NC(=O)Nc4ccccc4)ncnc32)C2OC(=O)CC12` (stereo not given), with 94.9%; and `C[C@@H]1NC(=O)[C@H](Cc2ccccc2)N(Cc2cccnc2)C1=O`, with 97.3%; and `CCCC(=O)NC(c1ccc2c(c1)OCO2)c1cc(Cl)c2cccnc2c1O` (stereo not given), with 18.1%.
Under `O=S(=O)(Nc1cc(F)cc(F)c1)c1ccc(-c2cnc(C3CC3)o2)cc1` stands 43.5%; under `O=C(NC1CCC(Br)CC1)C1CCCC(S(=O)(=O)NC2CCCCC2)C1` (stereo not given), 15.9% [25 µM].
Then `COc1ccc(Nc2ncc(I)c(NCCCNC(=O)C3CCC3)n2)cc1`, with -21% (active); and `CN(C)CCCNC(=O)c1cncnc1Nc1ccc2c(ccn2Cc2cccc(F)c2)c1`, with 102%.
As to `CCCCCCCCn1ccc2cc(NC(=O)CN=[N+]=[N-])ccc21`, the growth is 104%.
For `Cc1nc2sc(C(=O)Nc3cccc(Cl)c3C)c(N)c2cc1C(=O)/C=C/c1ccccc1`, the growth is 3.93% (active).
Regarding `CCN(CC)CCOc1ccc(C(=O)/C=C\c2ccc(Cl)cc2Cl)cc1`, the growth was 52.7%.
Under `CNC(=O)Nc1ccc(-c2ccc3ncnc(Nc4cccc(Cl)c4)c3c2)cc1` stands 34.2%; under `CN(C)CCCn1c2c(c3ccncc3c1=O)C(=O)c1ccccc1-2`, -38.4% (active); under `CS(=O)(=O)Nc1cc(-c2ccc3ncnc(Nc4ccc5c(cnn5Cc5ccncc5)c4)c3c2)cnc1Cl`, 89.9%.
In the case of `COc1cc2c(cc1-c1c(C)noc1C)ncc1nc(CN3CCOCC3)n([C@H](C)COC(F)F)c12`, the growth is 36.1%.
For the compound `COc1ccc(-c2nc3ccc(C)cc3c3c2c(=O)n(C)c(=O)n3C)cc1OC`, the growth is 97.7%.
Then `c1cc(OCCN2CCCCC2)ccc1CNc1ccc2nc(CCC3CCCCC3)[nH]c2c1`, with 45.4%; and `c1ccc(-c2c(-c3ccccc3)[n+](Cc3ccc4ccccc4c3)cn2Cc2ccc3ccccc3c2)cc1`, with -100% (active); and `COc1ccc(OC)c(Nc2nnc(-c3cc(OC)c(OC)c(OC)c3)o2)c1`, with 105%.
Then `C=CCn1cc(-c2nc3ccccc3s2)c2cc(-c3ccc4c5c(cccc35)C(=O)N(CCO)C4=O)ccc21`, with 94.5%.
Then `CCN(CC)CCOc1ccc2c(-c3ccccc3)c(-c3ccc(OC)cc3)c(=O)oc2c1`, with 75.3%; and `CC(=O)c1ccc(-n2cc(CN3CCN(c4cc5c(cc4F)c(=O)c(C(=O)O)cn5C4CC4)CC3)nn2)cc1`, with 96.7%; and `CCCCCCCCn1ccc2cc(NC(=O)CN3CCN(c4cc(C)nc(Cl)n4)CC3)ccc21`, with 86.3%.
